{
  "source": "PubChem BioAssay AID540256",
  "about": "(National Center for Advancing Translational Sciences (NCATS), 2011)",
  "note": "The whole screen tested about 300,000 compounds, of which about 3,700 (1.2%) were called active. About 20% were inconclusive and are not listed. Calls come from the whole dose curve; tested in HEK293 cells. The list comes from a sample in which actives are over-represented; it also holds similar structures and randomly drawn compounds. A call without a number means that no potency is given here. Potency is the fitted concentration of half-maximal effect.",
  "data": [
    {"experiment": "qHTS for Inhibitors of binding or entry into cells for Lassa Virus; note: nearly all actives have a fitted effect of over 50% in size", "conditions": "Lassa virus pseudotype entry inhibition, cell reporter; series mostly up to 37.9 µM", "values": [
      {"smiles": "NC(=O)c1nsc(C(=O)N(CCCN2CCOCC2)C(C(=O)NC2CCCCC2)c2ccc(Cl)cc2)c1N", "note": "(stereo not drawn)", "Potency": "inactive"},
      {"smiles": "O=C(Nc1ccc2c(c1)OCCO2)c1ccc(Cl)c(S(=O)(=O)N2CCCCC2)c1", "Potency": "20.6 µM (active)"},
      {"smiles": "O=C(Nc1ccc(NC(=O)c2cccs2)cn1)c1ccco1", "Potency": "3.98 µM (active)"},
      {"smiles": "Cc1ccc(OCc2cc(C(=O)N(C)CCn3ccnc3C)no2)cc1C", "Potency": "inactive"},
      {"smiles": "CN(C)CCCN(C(=O)c1ccc(S(=O)(=O)N2CCCCCC2)cc1)c1nc2cc3c(cc2s1)OCCO3", "Potency": "14.1 µM (active)"},
      {"smiles": "CN(CC(=O)Nc1cccc(F)c1)C(=O)C1CC(=O)N(CCc2ccccc2)C1", "note": "(stereo not drawn)", "Potency": "inactive"},
      {"smiles": "Cc1cc(C)c(C=NNc2nc3c([nH]2)c(=O)n(C)c(=O)n3C)c(C)c1", "Potency": "inactive"},
      {"smiles": "CC(C)c1cc(N=O)cc(C(C)C)c1O", "Potency": "inactive"},
      {"smiles": "Cn1cccc1C(=O)OCC(=O)c1ccc(Br)s1", "Potency": "inactive"},
      {"smiles": "O=C(Oc1cccc(N2C(=O)C3C4c5ccccc5C(c5ccccc54)C3C2=O)c1)c1ccco1", "note": "(stereo not drawn)", "Potency": "8.91 µM (active)"},
      {"smiles": "CS(=O)(=O)c1ccc2nc(NC(=O)c3ccc(N4CCCC4=O)cc3)sc2c1", "Potency": "inactive"},
      {"smiles": "NS(=O)(=O)c1ccc(Nc2nc(-c3ccccc3)cs2)cc1", "Potency": "inactive"},
      {"smiles": "CCOc1ccc(N(Cc2ccccc2)C(=O)c2nc(SCC)ncc2Cl)cc1", "Potency": "inactive"},
      {"smiles": "O=C1c2ccccc2C2=Nc3ccccc3SC(c3ccccc3F)C12", "note": "(stereo not drawn)", "Potency": "20.6 µM (active)"},
      {"smiles": "CNN/C(N=Cc1ccc([N+](=O)[O-])s1)=N\\S(=O)(=O)c1cc(C)c(Cl)cc1SCc1ccccc1", "Potency": "inactive"},
      {"smiles": "CN(c1ccccc1)S(=O)(=O)c1cccc(C(=O)NNC(=O)c2ccncc2)c1", "Potency": "inactive"},
      {"smiles": "COc1ccccc1-c1n[nH]c2c1[C@H](C)CC[C@H]2C(C)C", "Potency": "inactive"},
      {"smiles": "CCOC(=O)C(C)Sc1nc2ccccc2c(=O)n1CC1CCCCC1", "note": "(stereo not drawn)", "Potency": "inactive"},
      {"smiles": "COc1cc(/C=C/c2ccc(/C=C/c3cc(OC)c(OC)c(OC)c3)cc2)cc(OC)c1OC", "Potency": "11.2 µM (active)"},
      {"smiles": "COc1ccc(C(=O)NCCc2ccc(S(N)(=O)=O)cc2)cc1OC", "Potency": "inactive"},
      {"smiles": "COc1ccc(C(=O)O/N=C(\\N)Cc2ccc(Cl)cc2Cl)cc1OC", "Potency": "20 µM (active)"},
      {"smiles": "Fc1ccc2[nH]c3c(N4CCN(Cc5ccc6c(c5)OCO6)CC4)ncnc3c2c1", "Potency": "15.8 µM (active)"},
      {"smiles": "CCOc1ccc(S(=O)(=O)Nc2ccc(OC)nc2)cc1", "Potency": "inactive"},
      {"smiles": "C/C(CC(=O)Nc1ccc(Cl)cc1)=N\\NC(=O)C(=O)NCCO", "Potency": "inactive"},
      {"smiles": "O=c1c(-c2cccc(Cl)c2)c[nH]n1-c1ccccc1", "Potency": "inactive"},
      {"smiles": "CC(C)(C)OC(=O)N/N=C/c1cn(-c2ccccc2)nc1-c1cccnc1", "Potency": "inactive"},
      {"smiles": "C=CCNC(=O)C1CC2c3ccccc3C1c1ccccc12", "note": "(stereo not drawn)", "Potency": "inactive"},
      {"smiles": "Cc1ccccc1-c1nc2scc(CCNC(=O)C(=O)Nc3ccc(F)cc3F)n2n1", "Potency": "inactive"},
      {"smiles": "O=C(CC1SC(=Nc2ccccc2F)N(CCN2CCOCC2)C1=O)Nc1ccc(F)cc1F", "note": "(stereo not drawn)", "Potency": "11.2 µM (active)"},
      {"smiles": "CCOC(=O)c1ccc(NC(=O)c2ccc(NC(=O)C3CCCO3)cc2)cc1", "note": "(stereo not drawn)", "Potency": "inactive"},
      {"smiles": "O=C(Nc1cccc(S(=O)(=O)N2CCCCC2)c1)c1ccc2c(c1)OCO2", "Potency": "inactive"},
      {"smiles": "Cc1ccc(OCCSc2nc3ccc(NC(=O)COc4ccc(C)cc4)cc3s2)cc1", "Potency": "inactive"},
      {"smiles": "COc1ccc(NS(=O)(=O)c2ccc(N3CCOCC3)c(NC(=O)/C=C/C(=O)O)c2)cc1", "Potency": "inactive"},
      {"smiles": "COc1cc(N)c(Cl)cc1C(=O)OCC(=O)c1ccc2c(c1)NC(=O)CO2", "Potency": "inactive"},
      {"smiles": "CC(=O)Nc1ccc(NC(=O)COC(=O)C2CCC(C(C)(C)C)CC2)cc1", "note": "(stereo not drawn)", "Potency": "inactive"},
      {"smiles": "Cc1ccc(CNC(=O)COc2ccc(S(=O)(=O)NC(C)C)cc2)cc1", "Potency": "inactive"},
      {"smiles": "O=C(Nc1ccccc1Cl)O/N=C(/c1ccccc1)c1ccccn1", "Potency": "inactive"},
      {"smiles": "NS(=O)(=O)c1ccc(CNC(=O)c2cccc(S(=O)(=O)N3CCc4ccccc43)c2)cc1", "Potency": "inactive"},
      {"smiles": "CC(C)c1ccc(S(=O)(=O)N2CCN(C(=O)CN3C(=O)NC(C)(c4ccccc4)C3=O)CC2)cc1", "note": "(stereo not drawn)", "Potency": "inactive"},
      {"smiles": "Cc1cccc(C(=O)NNC(=O)CSc2nnc(C(C)C)n2C)c1", "Potency": "inactive"},
      {"smiles": "Cc1ccc(NC(=O)C2CC2)cc1S(=O)(=O)N1CCOCC1", "Potency": "inactive"},
      {"smiles": "CCOC(=O)N1CCN(C(=O)C2CCCN(c3ncnc4c3sc3cccc(F)c34)C2)CC1", "note": "(stereo not drawn)", "Potency": "inactive"},
      {"smiles": "CCN(C(=O)CSc1cccc[n+]1[O-])c1ccccc1", "Potency": "inactive"},
      {"smiles": "O=c1[nH]c(N2CCN(Cc3ccc4c(c3)OCO4)CC2)nc2c1CCCC2", "Potency": "inactive"},
      {"smiles": "CC1CN/C(=C\\C(=O)c2ccc(Br)cc2)C(=O)N1", "note": "(stereo not drawn)", "Potency": "8.2 µM (active)"},
      {"smiles": "CCCCN1Cc2c(nc3cc(-c4ccccc4)[nH]n3c2=O)C1=O", "Potency": "inactive"},
      {"smiles": "COc1ccc(C2=NOC3(CC(=O)N(c4ccc(C)cc4)C3=O)C2)cc1", "note": "(stereo not drawn)", "Potency": "inactive"},
      {"smiles": "CCNC(=S)N1CCN(S(=O)(=O)c2ccc(Cl)s2)CC1", "Potency": "inactive"},
      {"smiles": "CCOC(=O)C1CCN(C(=O)CN2C(=O)NC(C)(c3ccc4cc(OC)ccc4c3)C2=O)CC1", "note": "(stereo not drawn)", "Potency": "inactive"},
      {"smiles": "COc1ccc(OCC(=O)NNC(=O)C2CCC2)cc1", "Potency": "inactive"},
      {"smiles": "O=c1[nH]c(NCCO)nnc1Cc1ccc(Cl)cc1", "Potency": "inactive"},
      {"smiles": "O=C(c1ccc(Cl)c(S(=O)(=O)N2CCCCC2)c1)N1CCCCCC1", "Potency": "inactive"},
      {"smiles": "S=C(NN=C1CCN(Cc2ccccc2)CC1)NC1CCCCC1", "Potency": "inactive"},
      {"smiles": "CC(C)c1ccc(NC(=O)c2ccc(Cn3nc(N4CCN(c5ccccc5)CC4)ccc3=O)o2)cc1", "Potency": "inactive"},
      {"smiles": "Cc1cc(NC(=O)CCC(=O)N(CC(=O)NCC2CCCO2)c2ccccc2C)no1", "note": "(stereo not drawn)", "Potency": "inactive"},
      {"smiles": "Fc1cc(Br)ccc1NC(=S)Nc1cccnc1", "Potency": "inactive"},
      {"smiles": "Cc1cccc(N(C(=O)Cc2cccs2)C(C(=O)NCc2ccco2)c2ccncc2)c1", "note": "(stereo not drawn)", "Potency": "inactive"},
      {"smiles": "COc1ccccc1C(=O)Nc1ccc(Nc2ccccc2)cc1", "Potency": "inactive"},
      {"smiles": "Cc1cccc(C(=O)Nc2nnc(Cc3c[nH]c4ccccc34)s2)c1", "Potency": "inactive"},
      {"smiles": "O=C(Nc1cccc(Br)c1)C1CC(=O)N(C2CCCC2)C1", "note": "(stereo not drawn)", "Potency": "inactive"},
      {"smiles": "COc1cccc2sc(NNC(=O)c3nc4ccccc4s3)nc12", "Potency": "inactive"},
      {"smiles": "O=c1[nH]c(CCl)nc2cc(-c3ccc(Cl)cc3)sc12", "Potency": "10 µM (active)"},
      {"smiles": "COc1cccc(N(C(=O)c2snc(C(N)=O)c2N)C(C(=O)NCC2CCCO2)c2c[nH]c3ccccc23)c1", "note": "(stereo not drawn)", "Potency": "5.62 µM (active)"},
      {"smiles": "COc1cc(Nc2nccc(-c3cnn4ncccc34)n2)cc(OC)c1", "Potency": "2.5 µM (active)"},
      {"smiles": "CN(CC(=O)NCC(c1ccccc1)N1CCCC1)S(=O)(=O)c1ccc(Cl)cc1", "note": "(stereo not drawn)", "Potency": "inactive"},
      {"smiles": "COc1ccc(C(C(=O)NC2CCCCC2)N(C(=O)c2snc(C(N)=O)c2N)c2ccccc2OC)cc1", "note": "(stereo not drawn)", "Potency": "10 µM (active)"},
      {"smiles": "COCCNc1cc(-c2ccccc2)nc2cc(-c3cccc(F)c3)nn12", "Potency": "inactive"},
      {"smiles": "Cc1ccc2c(c1)C1CN(C)CCC1N2S(=O)(=O)c1cccc(F)c1", "note": "(stereo not drawn)", "Potency": "inactive"},
      {"smiles": "COc1ccc(C(C(=O)NC2CCCCC2)N(C(=O)CCl)c2ccccc2Cl)cc1", "note": "(stereo not drawn)", "Potency": "inactive"},
      {"smiles": "COc1ccccc1N(CCOc1ccccc1)S(=O)(=O)c1ccccc1", "Potency": "inactive"},
      {"smiles": "CCCCCCCCn1c2c(c(=N)c3c1CCC3)CCCC2", "Potency": "5.62 µM (active)"},
      {"smiles": "Cc1ccsc1C(=O)OCC(=O)c1cc(C)n(CC2CCCO2)c1C", "note": "(stereo not drawn)", "Potency": "2.59 µM (active)"},
      {"smiles": "CCOc1ccc(NC(=O)CCc2c(C)nn(-c3ccc(N4CCCC4)nn3)c2C)cc1", "Potency": "inactive"},
      {"smiles": "CC(C)(C)c1nnc2sc(SCC(O)=C(C#N)c3nc4ccccc4[nH]3)nn2c1=O", "Potency": "inactive"},
      {"smiles": "CCc1c(Nc2ccccc2Cl)nc(N)[nH]c1=O", "Potency": "inactive"},
      {"smiles": "Cc1nc(N2CCC(C)CC2)c2c(C)c(C(=O)Nc3cc(F)ccc3C)sc2n1", "Potency": "inactive"},
      {"smiles": "Cc1ccc(C(CC(=O)O)NC(=O)c2ccc(S(=O)(=O)N3CCCC3)cc2)cc1", "note": "(stereo not drawn)", "Potency": "inactive"},
      {"smiles": "CCn1cc(C(=O)NCc2ccccc2)c(=O)c2cc(S(=O)(=O)N3CCCCC3)ccc21", "Potency": "inactive"}
    ]}
  ]
}
